Cardio protect = protects H9c2 cardiomyocytes from peroxide injury; hit rate 0.63% among 360,000; protection from H2O2 cell death, % at 20 µM; H2O2 injury protection, ATPLite, 2 h;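 active means compounds giving at least 50% protection of heart cells from peroxide-induced death in the single-dose screen, raw or plate-pattern-corrected value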
NadD inh = inhibitors of Staphylococcus aureus NadD; purified NadD enzyme, colorimetric absorbance read-out; AID 602399; hit rate 0.78% among 360,000; inhibition, % at 20 µM; in the data active means inhibition above about 26%
APOBEC3A inh = blocks human APOBEC3A ssDNA deamination | hit rate 0.41% among 330,000 | inhibition, % at 20 µM | recombinant A3A, FAM/TAMRA ssDNA deamination fluorescence | P31941;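 active means at least 40% inhibition at 20 µM here, with at most 30% in a related deaminase screen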
Target sequence (P31941 whole entry, looked up): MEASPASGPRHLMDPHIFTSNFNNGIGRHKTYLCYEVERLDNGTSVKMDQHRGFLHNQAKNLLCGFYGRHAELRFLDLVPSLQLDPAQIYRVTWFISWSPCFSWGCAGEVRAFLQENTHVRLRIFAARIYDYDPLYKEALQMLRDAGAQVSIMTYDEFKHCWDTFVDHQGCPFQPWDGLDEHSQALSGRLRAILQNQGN
PfGluPho inh = PfG6PD (Plasmodium falciparum) enzyme inhibition | PfGluPho enzyme, NADPH resazurin-diaphorase fluorescence | inhibition, % at 20 µM | hit rate 0.78% among 350,000 | AID 504690;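 active means inhibition reaching at least a set limit at 20 µM in the primary screen, cut at about 59% in these data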
H9c2 TAG inh = reduces triacylglycerol accumulation in H9c2 cells; inhibition, % at 12.5 µM; hit rate 0.66% among 230,000; Nile Red lipid (TAG) fluorescence; cells loaded with 200 µM oleic acid;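 active means pattern-corrected inhibition of lipid staining of at least 50% with the nuclear-stain viability signal not falling by more than 50%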
A3G deaminase = inhibitors of human APOBEC3G DNA deaminase; Q9HC16; recombinant A3G, ssDNA deamination FAM/TAMRA fluorescence; inhibition, % at 20 µM; hit rate 0.28% among 330,000; AID 493012;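 active means inhibition of at least 40% at 20 µM, with no more than 30% in the related APOBEC3A deaminase screen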
Target sequence (Q9HC16 whole entry, looked up): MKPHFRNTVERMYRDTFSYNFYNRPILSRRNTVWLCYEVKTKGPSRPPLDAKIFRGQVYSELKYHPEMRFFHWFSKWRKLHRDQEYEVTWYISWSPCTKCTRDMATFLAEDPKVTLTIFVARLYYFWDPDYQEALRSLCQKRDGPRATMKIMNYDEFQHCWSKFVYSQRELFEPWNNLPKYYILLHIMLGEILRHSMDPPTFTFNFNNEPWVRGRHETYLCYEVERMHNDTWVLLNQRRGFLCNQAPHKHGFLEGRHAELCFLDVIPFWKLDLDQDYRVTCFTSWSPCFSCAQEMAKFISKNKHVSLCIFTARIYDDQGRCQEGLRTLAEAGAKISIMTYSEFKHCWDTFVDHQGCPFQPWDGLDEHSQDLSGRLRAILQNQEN
Hits are given with their value; n = inactive; x = no result given; ! = a repeat was not active. Hits are enriched below; roughly 2.9% of the tested compounds scored in any of these assays.

SMILES | Cardio protect | NadD inh | APOBEC3A inh | PfGluPho inh | H9c2 TAG inh | A3G deaminase
C=C1C2(C(=O)Nc3ccc(SC(F)F)cc3)CCC(C2)C1(C)C (stereo not drawn) | n | n | n | n | x | n
Cc1cc(C)cc(NC(=O)CSc2ccc(-c3ccccn3)nn2)c1 | 67 | n | n | n | n | n
Cc1ccc(CN(C)C(=O)COC(=O)CSc2ccc([N+](=O)[O-])cc2)cc1 | n | n | n | n | n | n
Cc1cccc(-n2[nH]c(C)c(C=Nc3ccc4[nH]c(=O)[nH]c4c3)c2=O)c1 | 56.3 | n | n | n | x | n
CC1CCCCN1C(=O)COc1ccc(S(=O)(=O)N2CCCC2)cc1[N+](=O)[O-] (stereo not drawn) | n | n | n | n | n | n
C=CCc1cccc(/C=N/NC(=O)c2ccc3nc[nH]c3c2)c1O | 50 | n | n | n | x | n
CN1CCC(NC(=O)c2cc(-c3cccc(Br)c3)nc3ccccc23)CC1 | n | n | n | n | n | n
O=C(N=Nc1c(O)[nH]c2ccc(Br)cc12)c1cc(-c2cccs2)nc2ccccc12 | n | 44 | x | n | n | x
NS(=O)(=O)c1ccc(NC(=O)COC(=O)c2ccc([N+](=O)[O-])s2)cc1 | n | n | n | n | n | n
COc1ccc(C(Nc2cc(C)ccn2)c2ccc3ccc(C)nc3c2O)cc1 (stereo not drawn) | 62 | n | n | n | n | n
CC(C)N(Cc1ccccc1)C(=O)CC(=O)N(Cc1ccccc1)C(C)C | n | n | n | n | x | n
CCOc1ccccc1Nc1nnc(SCc2nnc(-c3cc(OC)c(OC)c(OC)c3)o2)s1 | 68 | n | n | n | x | n
Oc1cc2c(c(Cl)c1O)CCNCC2c1ccccc1 (stereo not drawn) | 68.0 | n | n | n | n | n
CN(CC(=O)Nc1ccc(Cl)c(Cl)c1)C(=O)C1CCCC1 | n | n | n | n | n | n
Cc1ccc(S(=O)(=O)NC(CC(=O)OCc2ccccc2)C(=O)OCc2ccccc2)cc1 (stereo not drawn) | n | n | x | n | n | x
CC(=O)OCCNc1cc(Sc2nc3ccccc3[nH]2)c2nonc2c1[N+](=O)[O-] | n | n | x | 65.0 | x | x
O=C(COC(=O)c1cc(-c2cccs2)nc2ccccc12)NCc1ccco1 | n | 52 | n | n | n | n
CNC(=O)c1cccc(NC(=O)c2cc(-c3ccccc3)nc3c2cnn3C(C)C)c1 | 59 | n | n | n | n | n
CCOC(=O)N1CCC(Nc2c(NCCCN3CCN(C4CCCCC4)CC3)c(=O)c2=O)CC1 | n | n | n | n | x | n
O=C(COC(=O)C1CC(=O)N(Cc2ccco2)C1)c1ccc(OC(=O)c2ccco2)cc1 (stereo not drawn) | n | 36.4 | n | n | x | n
Brc1ccc(-c2ncc3ccccn23)cc1 | n | n | n | n | n | n
Cc1ccc(-c2nnn(CC(=O)Nc3ccc4nn(-c5ccccc5)nc4c3)n2)o1 | n | 34 | n | n | n | n
O=C(CCn1c(=O)oc2ccccc21)N(Cc1ccccc1)c1ccccc1 | 73 | n | n | n | n | n
Cc1c(C(=O)N/N=C/c2ccc(O)c(Br)c2)sc(N)c1C#N | 70.1 | n | x | n | x | x
CCn1cc([N+](=O)[O-])c(C(=O)N2N=C(c3cccc4ccccc34)CC2c2ccccc2O)n1 (stereo not drawn) | n | n | n | n | n | n
SMILES | Cardio protect | NadD inh | APOBEC3A inh | PfGluPho inh | H9c2 TAG inh | A3G deaminase
CN(C)CCCn1c2c3ccccc3ccc2c2oc(=O)c3ccccc3c21 | n | n | x | n | 78 | x
COc1ccccc1CCC(=O)N1CCN(S(=O)(=O)c2cc(C(F)(F)F)ccc2Cl)CC1 | n | n | n | n | n | n
O=C(O)C1Nc2c(Cl)cc(Cl)cc2C2C=CCC12 (stereo not drawn) | n | n | x | n | n | x
O=C1C=CC(=O)C(CNc2ccc(C(=O)OCc3ccccc3)cc2)=C1 | n | n | x | 75 | n | x
NC(=O)c1ncc(C(F)(F)F)cc1Oc1cccnc1 | n | n | n | n | n | n
Cc1ccc2ccc(C(Nc3cccc(C(F)(F)F)c3)c3cccnc3)c(O)c2n1 (stereo not drawn) | 84 | n | n | n | n | n
O=C(N/N=C/c1ccccc1O)C1SCCCS1 | 70 | n | n | n | n | n
Cc1c(NC(=O)c2cc(-c3cccs3)nc3ccccc23)c(=O)n(-c2ccccc2)n1C | n | n | n | n | n | n
CN(Cc1nc(-c2cccnc2)no1)S(=O)(=O)c1ccccc1 | n | n | n | n | n | n
COc1cc(/C=N/NC(=O)c2ccc(=O)[nH]n2)ccc1O | n | n | n | n | n | n
COc1ccc(-c2noc(CN(C)S(=O)(=O)c3ccccc3)n2)cc1OC | 55.2 | n | n | n | n | n
C[C@]12c3[nH]c4ccc(Cl)cc4c3CCN1C(=O)[C@@H](CC(=O)NCCN1CCOCC1)C[C@@H]2C(=O)N1CCCCC1 | n | n | n | n | n | n
COc1ccc(S(=O)(=O)N2CCOCC2)cc1NC(=O)CSc1cccc[n+]1[O-] | n | n | n | n | n | n
CCOc1ccc(CCNC(=O)C2CCCN(c3ncnc4c3nc3n4CCCCC3)C2)cc1 (stereo not drawn) | n | n | n | n | x | n
COc1ccc(-c2nnc(-c3cc(OC)c(OC)c(OC)c3)o2)cc1OC | 58.2 | n | n | n | x | n
Oc1ccc(C2CNCCc3c2cc(O)c(O)c3Cl)cc1 (stereo not drawn) | 58.5! | n | n | n | n | n
Cc1ccccc1OCC(=O)N/N=C/c1cccc2cccnc12 | n | n | n | n | n | n
C=CCOc1c(Br)cc(CNc2ccc(NC(=O)C(C)C)c(OC)c2)cc1OCC | n | n | n | 60 | x | n
CN(C)CCCNC(=O)C[C@H]1C[C@H](C(=O)N2CCOCC2)[C@@]2(C)c3[nH]c4ccc(Cl)cc4c3CCN2C1=O | n | n | n | n | n | n
O=C(NC1CCCCC1)C(c1ccc2ncccc2c1)N(Cc1cccs1)C(=O)c1cccs1 (stereo not drawn) | 51 | n | n | n | x | n
NC(=O)c1c(NC(=O)Cn2nc(C(=O)O)c3ccccc3c2=O)sc2c1CCCC2 | n | n | n | n | n | n
COc1cc(/C=N/NC(=O)c2sc(N)c(C#N)c2C)ccc1O | 53.5 | n | n | n | x | n
COc1ccccc1CC(=O)Nc1ccc(Cl)cc1C(=O)O | n | n | n | n | x | n
CCN1/C(=C/c2ccc3cc(C)ccc3[n+]2C)Sc2ccc3sccc3c21 | n | 64.3 | x | 64.7 | x | x
CCOC(=O)CC1C(=O)NCCN1C1CCCC1 (stereo not drawn) | n | n | n | n | n | n
Cc1nc(C)c(C(=O)N/N=C/c2cc(Br)ccc2O)s1 | n | n | n | n | n | n
CC(NC(=O)c1ccccc1Cl)C(=O)NCc1cccs1 (stereo not drawn) | n | n | n | n | n | n
O=C(NCc1ccccc1)c1cc(C2COCCN2C(=O)C/C=C/c2ccccc2)on1 (stereo not drawn) | n | n | x | x | n | x
